Values joined by “and” are separate entries in the source; they are usually repeats but may differ in a detail not shown here. Equal values may be shown once. Records with an inconclusive call do not appear. Some structures have more than one record in an assay (separate samples or runs), and their calls can disagree. Active and inactive are the calls of the source. How the source made its calls, unless noted: active means hit-call score of the fitted dose curve at least 0.9, where 1 is the maximum; inactive means score below 0.9.
Experiments:
[1] = ATG_NFI_CIS: Attagene CIS-FACTORIAL HepG2 Assay for human Nuclear Factor I (NFI) (AID 2282989); details: HepG2 cis-regulatory reporter, NFI response element transcription; actives raise or lower the signal
How it was run: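 Read-out: reporter mRNA via RT-PCR plus capillary electrophoresis with fluorescence detection. Transiently transfected HepG2 (endogenous TF activity on cis promoters), 24 h compound exposure; gain or loss of signal fitted against DMSO.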

[2] = biological target: Myc proto-oncogene protein (Homo sapiens) (UniProt P01106); test: ATG_Myc_CIS: Attagene CIS-FACTORIAL HepG2 Assay for human Myelocytomatosis (Myc) Proto-Oncogene Transcription Factor (AID 2282990); details: HepG2, Attagene cis-reporter transcription factor activity; actives raise or lower the signal
Sequence of Myc proto-oncogene protein (Homo sapiens) (P01106 whole entry, looked up): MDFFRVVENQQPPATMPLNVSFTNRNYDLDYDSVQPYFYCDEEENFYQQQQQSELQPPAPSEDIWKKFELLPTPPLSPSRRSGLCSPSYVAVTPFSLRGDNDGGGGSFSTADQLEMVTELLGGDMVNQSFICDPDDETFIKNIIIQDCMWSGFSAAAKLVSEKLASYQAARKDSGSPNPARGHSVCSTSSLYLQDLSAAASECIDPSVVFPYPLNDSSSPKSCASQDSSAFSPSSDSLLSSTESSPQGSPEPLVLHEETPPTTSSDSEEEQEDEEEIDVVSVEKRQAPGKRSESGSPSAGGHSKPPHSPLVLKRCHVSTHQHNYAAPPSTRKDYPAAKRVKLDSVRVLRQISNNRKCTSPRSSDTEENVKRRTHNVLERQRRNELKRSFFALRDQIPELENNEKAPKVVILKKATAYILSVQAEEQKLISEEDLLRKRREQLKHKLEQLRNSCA
How it was run: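 Multiplexed cis-reporter transcription in HepG2 cells after 24 h chemical treatment. Reporter mRNA measured by RT-PCR and capillary electrophoresis fluorescence; activity fitted bidirectionally against DMSO control.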

[3] = ATG_NF_kB_CIS: Attagene CIS-FACTORIAL HepG2 Assay for human Nuclear Factor Kappa B (NF-kB) (AID 2282991); details: HepG2 Attagene cis-factorial NF-kB reporter mRNA; actives raise or lower the signal
How it was run: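 Multiplexed cis-reporter assay in transiently transfected HepG2. 24 h treatment; RNA isolated, RT-PCR, labelled fragments resolved by CE. DMSO baseline.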

[4] = ATG_NRF2_ARE_CIS: Attagene CIS-FACTORIAL HepG2 Assay for human Nuclear Factor Erythroid 2 Related Factor 2 (NFR2) response to Antioxidant Response Elements (ARE) (AID 2282992); details: HepG2 Attagene ARE/NRF2 reporter, transcription factor activity; actives raise or lower the signal
How it was run: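 Endogenous transcription factor activity read out as reporter transcript levels (RT-PCR plus capillary electrophoresis, fluorescence) in transiently transfected HepG2 cells. Measured at 24 h after dosing; gain or loss of signal fitted versus DMSO.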

[5] = ATG_Oct_MLP_CIS: Attagene CIS-FACTORIAL HepG2 Assay for human Octamer-Binding Transcription Factor (Oct) (AID 2282993); details: HepG2 Attagene cis-factorial Oct reporter, mRNA; actives raise or lower the signal
How it was run: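 Read-out: reporter mRNA via RT-PCR plus capillary electrophoresis of 6-FAM-labelled fragments. Transiently transfected HepG2, 24 h exposure, endogenous TF activity on cis elements. Gain or loss of signal fitted relative to DMSO.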

[6] = biological target: Cellular tumor antigen p53 (Homo sapiens) (UniProt P04637); test: ATG_p53_CIS: Attagene CIS-FACTORIAL HepG2 Assay for human p53 Transcription Factor (AID 2282994); details: HepG2 p53 cis-element reporter, Attagene mRNA; actives raise or lower the signal
Sequence of Cellular tumor antigen p53 (Homo sapiens) (P04637 whole entry, looked up): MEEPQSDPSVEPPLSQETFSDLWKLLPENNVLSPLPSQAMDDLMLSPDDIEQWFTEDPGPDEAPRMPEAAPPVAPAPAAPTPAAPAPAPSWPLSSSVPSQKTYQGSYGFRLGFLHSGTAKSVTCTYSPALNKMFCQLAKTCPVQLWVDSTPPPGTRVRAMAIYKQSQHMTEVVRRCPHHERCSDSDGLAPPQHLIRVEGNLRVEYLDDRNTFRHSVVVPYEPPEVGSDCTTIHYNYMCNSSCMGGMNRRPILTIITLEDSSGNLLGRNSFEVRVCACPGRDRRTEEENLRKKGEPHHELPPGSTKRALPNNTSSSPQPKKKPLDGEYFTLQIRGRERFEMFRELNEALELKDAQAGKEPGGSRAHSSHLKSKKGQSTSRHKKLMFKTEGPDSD
How it was run: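 Endogenous p53 activity read in transiently transfected HepG2 from a cis-element-driven reporter transcript after 24 h exposure. RNA reverse-transcribed, PCR-amplified, fluorescently labelled and sized by capillary electrophoresis; gain or loss fitted against DMSO baseline.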

[7] = BSK_3C_TissueFactor: BioMAP Diversity Plus: 3C Assay for Tissue Factor Biomarker Activity (AID 2282997); details: BioMAP 3C HUVEC, tissue factor biomarker readout; actives raise or lower the signal
How it was run: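 Tissue Factor measured by ELISA, 24 h after treatment of primary HUVEC in the BioMAP 3C setting.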

[8] = BSK_3C_uPAR: BioMAP Diversity Plus: 3C Assay for Urokinase-type plasminogen activator receptor (uPAR) Biomarker Activity (AID 2282998); details: BioMAP 3C HUVEC, uPAR biomarker ELISA; actives raise or lower the signal
How it was run: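 HUVEC primary cells; 24 h post-dose; uPAR by ELISA; gain or loss of signal fitted bidirectionally vs DMSO baseline.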

[9] = BSK_3C_VCAM1: BioMAP Diversity Plus: 3C Assay for Vascular cell adhesion molecule 1 (VCAM1) Biomarker Activity (AID 2282999); details: BioMAP 3C HUVEC, VCAM1 ELISA, cytokine-stimulated; actives raise or lower the signal
How it was run: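 Vascular primary endothelium (human umbilical vein) was exposed to chemicals and assayed 24 h later. VCAM-1 levels came from ELISA, with DMSO serving as baseline for bidirectional fitting.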

[10] = BSK_4H_Eotaxin3: BioMAP Diversity Plus: 4H Assay for Eotaxin 3 Biomarker Activity (AID 2283000); details: primary human endothelial cells (HUVEC); actives raise or lower the signal
How it was run: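 Eotaxin-3 (CCL26) levels were measured by ELISA in HUVEC primary cultures 24 h post-dosing. Gain or loss of signal was fitted in both directions, with DMSO serving as baseline and negative control.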

[11] = biological target: human Peroxisome Proliferator-activated Receptor alpha (PPARa), PPARA (gene 5465) (UniProt Q07869); test: ATG_PPARa_TRANS: Attagene TRANS-FACTORIAL HepG2 Assay for human Peroxisome Proliferator-activated Receptor alpha (PPARa) (AID 2283001; active means hit-call score of the fitted dose curve at least 0.9, where 1 is the maximum)
Sequence of human Peroxisome Proliferator-activated Receptor alpha (PPARa), PPARA (gene 5465) (Q07869 whole entry, looked up, the tested form may be a part): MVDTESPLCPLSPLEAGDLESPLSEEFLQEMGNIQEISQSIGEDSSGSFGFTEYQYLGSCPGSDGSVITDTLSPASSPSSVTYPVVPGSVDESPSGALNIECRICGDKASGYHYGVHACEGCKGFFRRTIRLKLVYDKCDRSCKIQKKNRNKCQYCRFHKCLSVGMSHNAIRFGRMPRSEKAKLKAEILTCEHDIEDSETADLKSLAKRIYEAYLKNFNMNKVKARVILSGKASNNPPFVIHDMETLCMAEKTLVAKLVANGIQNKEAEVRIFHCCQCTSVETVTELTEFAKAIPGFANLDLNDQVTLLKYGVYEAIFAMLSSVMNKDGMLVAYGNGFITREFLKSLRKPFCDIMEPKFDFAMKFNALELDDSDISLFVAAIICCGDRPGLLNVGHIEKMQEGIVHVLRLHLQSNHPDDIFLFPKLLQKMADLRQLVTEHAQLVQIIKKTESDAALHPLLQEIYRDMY
How it was run: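 Exposure: 24 h, transiently transfected HepG2 cells. Endpoint: GAL4-UAS reporter mRNA, RT-PCR with capillary electrophoresis fluorescence. Baseline: DMSO; increases fitted.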

[12] = biological target: human Peroxisome Proliferator-activated Receptor delta (PPARd), PPARD (gene 5467) (UniProt Q03181); test: ATG_PPARd_TRANS: Attagene TRANS-FACTORIAL HepG2 Assay for human Peroxisome Proliferator-activated Receptor delta (PPARd) (AID 2283002; active means hit-call score of the fitted dose curve at least 0.9, where 1 is the maximum)
Sequence of human Peroxisome Proliferator-activated Receptor delta (PPARd), PPARD (gene 5467) (Q03181 whole entry, looked up, the tested form may be a part): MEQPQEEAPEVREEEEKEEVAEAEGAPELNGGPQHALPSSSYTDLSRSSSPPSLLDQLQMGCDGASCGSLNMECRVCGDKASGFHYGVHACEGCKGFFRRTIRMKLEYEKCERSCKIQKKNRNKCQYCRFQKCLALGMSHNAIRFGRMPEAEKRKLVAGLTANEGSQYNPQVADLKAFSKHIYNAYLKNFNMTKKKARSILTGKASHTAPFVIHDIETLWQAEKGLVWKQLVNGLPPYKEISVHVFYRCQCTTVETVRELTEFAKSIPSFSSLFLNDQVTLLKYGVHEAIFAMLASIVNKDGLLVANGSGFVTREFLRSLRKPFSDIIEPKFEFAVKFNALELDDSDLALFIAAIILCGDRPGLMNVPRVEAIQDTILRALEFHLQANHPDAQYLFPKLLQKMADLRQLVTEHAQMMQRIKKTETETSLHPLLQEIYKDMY
How it was run: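 Multiplexed trans-activation format: HepG2 liver cells expressing exogenous NR-Gal4 chimeras and GAL4-UAS reporters were exposed for 24 h. Reporter mRNA was detected by RT-PCR with capillary electrophoresis fluorescence; activity fitted as gain of signal relative to DMSO.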

[13] = read-out: Intercellular Adhesion Molecule 1 (ICAM1), ICAM1 (gene 3383); test: BSK_3C_ICAM1: BioMAP Diversity Plus: 3C Assay for Intercellular Adhesion Molecule 1 (ICAM1) Biomarker Activity (AID 2283003); details: primary human endothelial cells (HUVEC); actives raise or lower the signal
How it was run: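 ELISA read-out of ICAM-1; HUVEC (primary human), 3C system, 24 h post-dosing; bidirectional fit vs DMSO baseline.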

[14] = BSK_3C_Proliferation: Cell Proliferation Assessment in the BioMAP Diversity Plus: 3C Assay (AID 2283006); details: primary human endothelial cells (HUVEC);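 on AC50: potency may reflect either rise or fall in cell number versus DMSO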
How it was run: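 HUVEC, sub-confluent; 48 h chemical exposure; 10% TCA fix, 0.1% SRB stain, A560 total protein. Gain or loss of signal fitted both directions vs DMSO control.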

[15] = biological target: Peroxisome proliferator-activated receptor gamma (Homo sapiens) (UniProt P37231); test: ATG_PPARg_TRANS: Attagene TRANS-FACTORIAL HepG2 Assay for human Peroxisome Proliferator-activated Receptor-gamma (PPARg) (AID 2283007; active means hit-call score of the fitted dose curve at least 0.9, where 1 is the maximum)
Sequence of Peroxisome proliferator-activated receptor gamma (Homo sapiens) (P37231 whole entry, looked up): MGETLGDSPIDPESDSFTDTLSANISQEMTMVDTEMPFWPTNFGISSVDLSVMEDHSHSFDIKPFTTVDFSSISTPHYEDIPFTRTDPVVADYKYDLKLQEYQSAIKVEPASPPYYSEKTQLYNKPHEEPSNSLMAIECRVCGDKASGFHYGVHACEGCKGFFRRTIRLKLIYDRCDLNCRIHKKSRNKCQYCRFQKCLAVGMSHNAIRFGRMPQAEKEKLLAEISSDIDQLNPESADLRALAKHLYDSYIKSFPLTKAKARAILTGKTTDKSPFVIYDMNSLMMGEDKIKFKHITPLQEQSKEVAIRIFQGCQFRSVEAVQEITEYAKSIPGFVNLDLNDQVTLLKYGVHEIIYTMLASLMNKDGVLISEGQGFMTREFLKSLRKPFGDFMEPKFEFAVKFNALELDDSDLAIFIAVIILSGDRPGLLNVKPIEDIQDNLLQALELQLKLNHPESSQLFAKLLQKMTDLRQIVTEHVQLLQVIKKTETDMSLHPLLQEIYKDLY
How it was run: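 Human hepatoma HepG2, transient MRTU transfection, 24 h treatment. mRNA reporter signal by RT-PCR plus capillary electrophoresis, fluorescence detection; fitted for increase over DMSO negative control.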

[16] = biological target: Nuclear receptor subfamily 1 group I member 2 (Homo sapiens) (UniProt O75469); test: ATG_PXR_TRANS: Attagene TRANS-FACTORIAL HepG2 Assay for human Pregnane X Receptor (PXR) (AID 2283008; active means hit-call score of the fitted dose curve at least 0.9, where 1 is the maximum)
Sequence of Nuclear receptor subfamily 1 group I member 2 (Homo sapiens) (O75469 whole entry, looked up, the tested form may be a part): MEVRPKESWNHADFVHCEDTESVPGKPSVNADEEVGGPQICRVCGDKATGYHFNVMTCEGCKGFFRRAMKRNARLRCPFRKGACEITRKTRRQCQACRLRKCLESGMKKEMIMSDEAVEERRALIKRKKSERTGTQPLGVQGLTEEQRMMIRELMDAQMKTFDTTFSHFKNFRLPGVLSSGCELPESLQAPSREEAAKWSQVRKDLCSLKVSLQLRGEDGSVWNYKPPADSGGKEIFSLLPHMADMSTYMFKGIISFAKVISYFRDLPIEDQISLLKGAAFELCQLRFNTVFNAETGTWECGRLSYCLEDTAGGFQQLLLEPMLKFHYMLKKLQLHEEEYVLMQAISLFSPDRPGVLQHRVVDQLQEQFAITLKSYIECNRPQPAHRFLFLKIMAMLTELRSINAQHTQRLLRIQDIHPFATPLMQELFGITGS
How it was run: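 Transactivation by exogenous PXR–GAL4 fusion measured as reporter transcript induction after 24 h compound treatment of transfected human HepG2 cells. Read-out via RT-PCR and capillary electrophoresis of labelled fragments, fitted upward relative to DMSO.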

[17] = biological target: human Retinoic Acid Receptor gamma (RARg), RARG (gene 5916) (UniProt P13631); test: ATG_RARg_TRANS: Attagene TRANS-FACTORIAL HepG2 Assay for human Retinoic Acid Receptor gamma (RARg) (AID 2283009; active means hit-call score of the fitted dose curve at least 0.9, where 1 is the maximum;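 on AC50: AC50 is for reporter induction above DMSO meaning RARg activation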)
Sequence of human Retinoic Acid Receptor gamma (RARg), RARG (gene 5916) (P13631 whole entry, looked up, the tested form may be a part): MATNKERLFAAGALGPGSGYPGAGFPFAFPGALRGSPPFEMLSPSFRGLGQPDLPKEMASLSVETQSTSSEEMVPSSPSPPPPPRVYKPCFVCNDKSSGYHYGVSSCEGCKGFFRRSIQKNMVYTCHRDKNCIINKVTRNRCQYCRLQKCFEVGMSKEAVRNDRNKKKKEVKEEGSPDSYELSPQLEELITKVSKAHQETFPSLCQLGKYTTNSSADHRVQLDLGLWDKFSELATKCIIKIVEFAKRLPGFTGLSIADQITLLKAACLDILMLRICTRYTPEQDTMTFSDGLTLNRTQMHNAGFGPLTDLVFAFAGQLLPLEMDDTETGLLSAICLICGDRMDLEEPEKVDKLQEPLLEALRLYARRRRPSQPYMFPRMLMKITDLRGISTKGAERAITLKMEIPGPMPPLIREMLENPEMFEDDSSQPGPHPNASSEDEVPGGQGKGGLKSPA
How it was run: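 Readout: reporter transcript levels via RT-PCR, 6-FAM primer-extension labelling, HpaI digestion and capillary electrophoresis. Cells: HepG2 carrying transfected RARg-GAL4 chimera plus UAS reporter set. Dosing 24 h; DMSO negative control.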

[18] = biological target: human RAR-related Orphan Receptor gamma (RORg), RORC (gene 6097) (UniProt P51449); test: ATG_RORg_TRANS: Attagene TRANS-FACTORIAL HepG2 Assay for human RAR-related Orphan Receptor gamma (RORg) (AID 2283011; active means hit-call score of the fitted dose curve at least 0.9, where 1 is the maximum)
Sequence of human RAR-related Orphan Receptor gamma (RORg), RORC (gene 6097) (P51449 whole entry, looked up, the tested form may be a part): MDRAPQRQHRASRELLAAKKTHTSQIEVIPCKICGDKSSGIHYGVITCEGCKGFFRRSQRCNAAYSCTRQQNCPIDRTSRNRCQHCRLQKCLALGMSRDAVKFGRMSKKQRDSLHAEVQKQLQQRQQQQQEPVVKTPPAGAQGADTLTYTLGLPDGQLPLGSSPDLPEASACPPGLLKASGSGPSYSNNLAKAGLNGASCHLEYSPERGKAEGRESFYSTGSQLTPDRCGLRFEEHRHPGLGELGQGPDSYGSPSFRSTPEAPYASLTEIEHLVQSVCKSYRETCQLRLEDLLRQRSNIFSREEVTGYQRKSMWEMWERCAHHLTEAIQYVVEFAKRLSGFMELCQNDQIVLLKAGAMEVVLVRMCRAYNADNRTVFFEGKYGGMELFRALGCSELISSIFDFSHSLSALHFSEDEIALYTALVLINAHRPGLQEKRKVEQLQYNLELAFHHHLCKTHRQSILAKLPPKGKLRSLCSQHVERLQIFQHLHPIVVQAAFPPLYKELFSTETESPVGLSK
How it was run: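 HepG2 cells transiently transfected with GAL4-UAS reporter units and chimeric RORg-Gal4 construct; after 24 h chemical exposure, reporter mRNA measured by RT-PCR with fluorescent capillary electrophoresis, gain of signal fitted against DMSO.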

[19] = biological target: human Retinoic Acid Receptor beta (RARb), RARB (gene 5915) (UniProt P10826); test: ATG_RARb_TRANS: Attagene TRANS-FACTORIAL HepG2 Assay for human Retinoic Acid Receptor beta (AID 2283004; active means hit-call score of the fitted dose curve at least 0.9, where 1 is the maximum)
Sequence of human Retinoic Acid Receptor beta (RARb), RARB (gene 5915) (P10826 whole entry, looked up, the tested form may be a part): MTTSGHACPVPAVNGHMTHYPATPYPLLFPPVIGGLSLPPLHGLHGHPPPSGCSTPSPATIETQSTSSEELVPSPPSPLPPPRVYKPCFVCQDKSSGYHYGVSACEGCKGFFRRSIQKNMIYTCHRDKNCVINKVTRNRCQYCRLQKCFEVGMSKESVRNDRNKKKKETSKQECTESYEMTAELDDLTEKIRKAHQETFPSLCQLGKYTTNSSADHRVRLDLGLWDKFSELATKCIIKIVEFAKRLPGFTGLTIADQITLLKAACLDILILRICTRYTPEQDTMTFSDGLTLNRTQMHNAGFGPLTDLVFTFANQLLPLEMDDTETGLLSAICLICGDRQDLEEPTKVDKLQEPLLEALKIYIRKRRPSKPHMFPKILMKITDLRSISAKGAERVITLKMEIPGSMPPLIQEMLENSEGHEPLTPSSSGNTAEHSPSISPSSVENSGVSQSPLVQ
How it was run: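 HepG2 cells were transiently transfected with GAL4-UAS reporter units that report activity of exogenous chimeric NR-Gal4 proteins, then exposed to compound for 24 h. Reporter mRNA was quantified by RT-PCR with capillary electrophoresis fluorescence, as gain of signal over DMSO.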

Measured: AC50

O=C(O)C1(C(=O)Nc2ccc(Cl)cc2Cl)CC1
active: [4] 30.4 µM | [14] 32 µM | [15] 35.1 µM
not listed: [19]
inactive: all other assays above

CCCCOC(=O)[C@@H](C)Oc1ccc(Oc2ccc(C(F)(F)F)cn2)cc1
not listed: [12] | [18]
inactive: all other assays above

c1ccc2[nH]c(-c3cscn3)nc2c1
inactive: [1] | [2] | [3] | [4] | [5] | [7] | [8] | [9] | [10] | [11] | [12] | [13] | [19] | [14] | [15] | [16] | [18]
active: [4] 149 µM

CCCOC(=O)c1ccc(C(=O)OCCC)nc1
not listed: [18]
inactive: all other assays above

CC(C)CCCCCCc1ccc(O)cc1
active: [1] 15.8 µM | [2] 15.4 µM | [3] 11.1 µM | [4] 8.96 µM and 11.1 µM and 9.16 µM | [5] 17.4 µM and 17.1 µM | [6] 20.1 µM and 20.3 µM | [7] 9.54 µM | [8] 9.68 µM | [9] 7.98 µM | [10] 10.6 µM | [13] 11.2 µM | [14] 4.54 µM | [15] 11.1 µM | [17] 14.2 µM
inactive: [1] | [2] | [3] | [4] | [5] | [6] | [11] | [12] | [19] | [15] | [17]

C=CCOC(Cn1ccnc1)c1ccc(Cl)cc1Cl (configuration not stated)
active: [2] 75.3 µM | [4] 5.64 µM | [5] 3.55 µM | [14] 21.5 µM | [15] 71.7 µM
not listed: [3] | [17] | [19]
inactive: all other assays above
